High-throughput results deposited in PubChem by National Center for Advancing Translational Sciences (NCATS).
Compounds with a hit are over-represented: about 11% of the library has one in this group of screens.
IL-1B inflam inh – inhibitors of inflammasome signaling (IL-1 beta secretion); THP-1 LPS/ATP IL-1B secretion, AlphaLISA, 16 h; active compounds read low; activity change, % at 57.5 µM; hit rate 4.7% among 360,000; AID 743279; in the data active = activity change below about -50%; inconclusive = mostly about -30% to -49%; note: % is set by controls: 0 for no effect and ±100 for the full control effect
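THP-1 cells pretreated 1 hr with compounds (up to 57.5 uM final), then stimulated with LPS (250 ng/mL final) plus ATP (1.25 mM final); secreted IL-1B measured by AlphaLISA after 16 hr, decreased signal indicating inhibition.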
MCF10A rereplic – DNA re-replication induction in MCF 10a cells; MCF 10A DNA re-replication, Hoechst nuclear intensity, 48 h; Potency, µM (series often up to 46.1 µM), for inactives: at the highest dose activity, positive = re-replication, most hits filed as activators; hit rate 2.9% among 350,000; AID 624296; note: potency is the fitted concentration of half-maximal effect; % of control where 0% means no effect; nearly all actives have a fitted effect of over 50% in size
VP16 counter – counter-screen for ROR gamma inhibitors: Gal4-VP16 reporter. Drosophila S2 Gal4-VP16 UAS-luciferase, luminescence, 20 h. Potency, µM (series often up to 53.6 µM), for inactives: at the top dose activity, negative = inhibition, actives largely listed as inhibitors. hit rate 3.5% among 310,000. AID 2546;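 note: Gal4-VP16 expression switched on by copper sulfate through the metallothionein promoter; potency is the fitted concentration of half-maximal effect; % is set by controls: 0 for no effect and ±100 for the full control effect; nearly all actives have a fitted effect of over 50% in size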
RORg inh – inhibitors of mouse ROR gamma transcriptional activity. Drosophila S2 Gal4-RORgamma UAS-luciferase reporter, 20 h. Potency, µM (doses to about 53.6 µM), for inactives: top-dose activity change, negative = inhibition, usual class: inhibitors. hit rate 5.4% among 310,000. AID 2551; note: potency is the fitted concentration of half-maximal effect; % is set by controls: 0 for no effect and ±100 for the full control effect; nearly all actives have a fitted effect of over 60% in size
Target sequence (P51450 whole entry, looked up, the tested form may be a part): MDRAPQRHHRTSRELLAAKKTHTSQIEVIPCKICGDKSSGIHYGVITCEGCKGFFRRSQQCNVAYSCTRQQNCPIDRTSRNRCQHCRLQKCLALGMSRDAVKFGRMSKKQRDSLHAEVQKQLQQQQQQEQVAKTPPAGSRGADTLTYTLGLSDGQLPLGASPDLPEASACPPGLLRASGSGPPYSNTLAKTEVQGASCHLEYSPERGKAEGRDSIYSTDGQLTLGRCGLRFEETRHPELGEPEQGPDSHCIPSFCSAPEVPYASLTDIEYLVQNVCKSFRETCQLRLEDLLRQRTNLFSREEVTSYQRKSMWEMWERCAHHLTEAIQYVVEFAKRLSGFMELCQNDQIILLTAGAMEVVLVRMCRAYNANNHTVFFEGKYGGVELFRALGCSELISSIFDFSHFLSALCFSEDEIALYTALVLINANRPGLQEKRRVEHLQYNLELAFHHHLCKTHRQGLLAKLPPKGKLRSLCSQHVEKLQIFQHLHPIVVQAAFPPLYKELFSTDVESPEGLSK
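Luciferase reporter read in Schneider cells carrying Gal4-RORγ (mouse) and UAS-Photinus luciferase; cells given compound 1 h before 700 uM copper sulfate induction, then incubated 20 h at ambient temperature.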
SW480 rerep – DNA re-replication induction in SW480 cells; Potency, µM (doses to about 46.1 µM), without a hit: at the highest dose re-replication activation, most hits filed as activators; SW480 DNA re-replication, Hoechst DNA content imaging, 48 h; hit rate 1.8% among 340,000; note: potency is the fitted concentration of half-maximal effect; % of control where 0% means no effect; nearly all actives have a fitted effect of over 55% in size
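Readout is total intensity of Hoechst-stained nuclei, excited at 405 nm and collected at 500-530 nm. Compound treatment lasted 48 hr at 37 C in 5% CO2 before staining.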
Starred values were filed as active, the others as inactive; ? = inconclusive; / = not tested or not shown; [ ] = remark or other dose. Unless noted, calls come from the whole dose curve; as a rule, active = well fitted curve in the direction sought with a large enough effect; inconclusive = small, poorly fitted or top-dose-only effect, or another doubt; inactive = no such curve, though single readings can be large; an effect the other way counts as inactive or inconclusive.

SMILES	IL-1B inflam inh	MCF10A rereplic	VP16 counter	RORg inh	SW480 rerep
O=C1NC[C@@H](CCCCN2CCN(CCc3ccccc3)C(=O)C2=O)N(CC2CCCCC2)C1=O	47.8	/	/	/	/
C=CC[n+]1c(-c2ccccc2)csc1NC(C)(C)C	-19.3	10.9%	-2.6%	-13.0%	-1.8%
COc1ccc(NC(=O)c2cccc(OS(=O)(=O)N(C)C)c2)cc1	-12.0	-4.3%	-12.3%	-4.1%	-2.6%
Cc1snnc1C(=O)NC(=S)Nc1ccccc1	13.5	0.0%	5.62µM*	4.47µM*	-0.6%
S=C1N(c2ccccc2)CN(C2CCCCC2)CN1c1ccccc1	-11.7	-0.3%	20µM*	11.2µM*	-0.8%
CCOC(=O)N1CCN(S(=O)(=O)c2ccc(C(=O)N(CCCN(C)C)c3nc4ccc(Cl)cc4s3)cc2)CC1	-96.4*	18.6%	?	?	?
N=c1oc2cc(O)ccc2cc1C(=O)Nc1ccc(F)cc1	-55.6*	9.2µM*	7.08µM*	11.2µM*	8.2µM*
COC(=O)c1c(C)oc2ccc(N(C(=O)c3ccncc3)S(=O)(=O)c3ccc4ccccc4c3)cc12	24.2	3.26µM*	3.55µM*	?	-1.7%
COc1ccc(C(=O)c2cc(OC)c(OC)c(OC)c2)cc1OC	43.3	3.66µM*	/	/	3.66µM*
O=C(NCc1ccc(N2CCCC2=O)cc1)c1cccc(Cl)c1	42.1	-2.1%	-4.8%	6.0%	1.7%
O=[N+]([O-])c1ccc(OCC2CC(c3ccccc3)=NO2)cc1 (stereo unspecified)	-0.9	?	-3.1%	16.8%	16.4µM*
CCOCC(=O)NC1CCc2cc(OC(=O)COCC)c(OC)c(OC)c2-c2ccc(SC)c(=O)cc21 (stereo unspecified)	27.2	?	/	/	0.082µM*
CCOC(=O)[C@@H]1[C@H]2COc3ccccc3[C@@H]2N2C(=O)N(c3ccccc3)C(=O)[C@@]12C	26.0	-40.1%	-24.2%	12.6µM*	1.7%
Cc1ccc2nc(Cl)c(/C=C/C(=O)c3ccco3)cc2c1	-17.4	?	?	26.1%	-3.4%
CCOC(=O)c1nn(-c2ccc(F)cc2)c(=O)cc1OCC(=O)Nc1ccc(F)c(F)c1	0.3	31.8%	/	/	-615.2%
O=C(NC(=S)NC1CCSC1=O)c1cccs1 (stereo unspecified)	-15.4	8.5%	?	-30.4%	-1.9%
O=C(Nc1ccccc1C(=O)NCCc1ccccc1)c1cnccn1	51.9	3.6%	10.0%	36.4%	-5.1%
COc1ccc(C(=O)Nc2cccc(NC(=O)c3cccs3)c2)cc1	?	2.4%	25.4%	21.4%	-6.3%
CC(C)(C)OC1NS(=O)(=O)OCC1NCOC(Cl)(Cl)Cl (stereo unspecified)	-23.4	?	22.4µM*	10µM*	-3.2%[9.22 µM]
NS(=O)(=O)c1ccc(CNC(=O)CSc2nc3ccc(Cl)cc3[nH]2)cc1	23.0	-2.2%	3.2%	-6.4%	2.1%
COCc1cc(C)nc2sc(C(=O)Nc3ccccc3OC)c(N)c12	-15.3	?	1.2%	?	20.6µM*
N#Cc1ccc(-c2csc(NNC(=O)c3ccc(Br)cc3)n2)cc1	-1.9	?	?	5.01µM*	5.17µM*
NC(=S)n1[nH]c(-c2ccc([N+](=O)[O-])cc2)c(N=Nc2cccc(Cl)c2)c1=O	?	?	7.08µM*	0.398µM*	1.4%
CC(C)(C)c1ccc(C(=O)NC(=S)Nc2sc3c(c2C#N)CCC3)cc1	?	10.1%	-6.7%	0.6%	-3.0%
Cc1nc(NC2CCCCC2)c2nc(-c3ccccc3)n(CCN3CCCCC3)c2n1	/	/	-9.5%	-4.0%	/
SMILES	IL-1B inflam inh	MCF10A rereplic	VP16 counter	RORg inh	SW480 rerep
Cc1cc2c(nc1C)CCCCN2C[C@H](O)CN1CCCc2nc(-c3ccc(Br)cc3)ccc21	/	/	-16.4%[10 µM]	4.8%[10 µM]	/
Nc1nc(CN2CCN(C(c3ccccc3)c3ccccc3)CC2)nc(Nc2ccccc2)n1	-21.6	?	?	3.16µM*	2.0%
COCCNC(=O)C1(C)Cc2c(-c3ccc(N(C)C)cc3)ccnc2O1 (stereo unspecified)	9.5	/	/	/	/
C/C(=N\NC(=O)CNC(=O)c1cccs1)c1ccc(Cl)c(Cl)c1	-18.6	?	0.0%	8.5%	3.66µM*
CCn1c(C(C)NS(=O)(=O)c2ccc(Cl)cc2)n[nH]c1=S (stereo unspecified)	15.0	0.1%	-0.5%	-30.7%	-2.8%
O/N=C/c1cc(Br)ccc1OCc1ccccc1F	-62.7*	?	/	/	-0.5%
O=C(NCCN1CCOCC1)c1ccc2c(c1)N(Cc1ccccc1F)C(=O)c1ccccc1S2	-30.0	?	-13.4%[10 µM]	42.1%	?
CC(=O)N1CCN(c2ccccc2NC(=O)c2ccc(-c3cccc([N+](=O)[O-])c3)o2)CC1	-11.3	-1.3%	10.7%	-4.8%	-5.2%
Cc1cc(N)n2ncc(-c3ccc(F)cc3)c2n1	-6.2	16.5%	-22.3%	37.9%	3.5%
O=C(Cc1ccccc1)Nc1nnc(-c2ccco2)o1	-15.5	2.7%	10µM*	2.82µM*	-1.5%
NC(=S)NN=C1C=CCCC1	14.3	-4.2%	/	/	-6.1%
NNC(=O)c1oc2nc(-c3ccco3)cc(-c3ccco3)c2c1N	-53.3*	?	-18.1%	-7.7%	-0.2%
Cc1ccc(OCCCCNC(C)c2ccccc2)c(C)c1 (stereo unspecified)	-91.1*	?	-2.7%	27.3%[1.91 µM]	?
O=C(CCS(=O)(=O)c1ccccc1Cl)NCCC1=CCCCC1	-6.7	3.9%	20.0%	7.3%	-0.3%
Cc1[nH]c2ccccc2c1C(=O)CSc1ccccc1	0.0	4.4%	-3.7%	8.4%	/
CCCCn1c(CNC(=O)CC)nc2ccccc21	-14.1	-1.6%	2.8%	-29.8%	-4.5%
COc1ccc(OC)c2cc3ccccc3cc12	0.0	?	/	/	13.8%
C=C1CCN(C(CC(C)C)C(=O)O)S(=O)(=O)c2ccccc21 (stereo unspecified)	/	/	23.4%	10.7%	/
CC(=O)c1cccc(NC(=O)c2ccc3c(c2)CCN3S(=O)(=O)c2ccccc2)c1	7.3	-5.4%	12.6µM*	?	-0.6%
O=C(NC(=S)NCC1CCCO1)c1ccccc1 (stereo unspecified)	3.2	0.8%	?	?	/
CN(C)c1ccc(/C=N/n2ncc3ccccc32)cc1	-14.7	?	7.08µM*	0.708µM*	?
COc1ccc(C(=O)c2ccc(OC)c(OC)c2)cc1	5.7	2.9%	6.7%	13.5%	0.6%
COc1ccc(Nc2sc(C(=O)c3ccc(Cl)cc3)c(N)c2C(=O)Nc2ccccc2OC)cc1	47.2	8.6%	?	-42.2%	7.2%
C=C(C)C(=O)OC1(C(F)(F)F)Oc2cc(C)ccc2NC1=O (stereo unspecified)	-72.9*	16.4µM*	?	14.1µM*	?
Cc1ccc(S(=O)(=O)N2CCCCC2)cc1NC(=O)c1ccco1	-17.2	/	/	/	/
COC(=O)[C@]12CCCCC=C1N(Cc1ccco1)C(=O)[C@H](CC(=O)NCC13CC4CC(CC(C4)C1)C3)C2	-16.0	/	/	/	/
O=C(CCCl)N(Cc1nc2ccccc2c(=O)[nH]1)Cc1cccs1	?	-3.2%	-6.8%	11.2µM*	-2.7%
CCOC(=O)c1ccc(NC(=S)Nc2ccc(Cl)cn2)cc1	0.0	?	8.91µM*	2.24µM*	?
